Measured values published in PubChem BioAssay AID1650 (Southern Research Specialized Biocontainment Screening …, 2009).
Measured potencies and affinities stand elsewhere. Active and inactive are the calls of the source. How the calls were made is not given here.

Assay: host cell cytotoxicity of antiviral hits, dose response, cytotoxicity control for West Nile virus antiviral project, secondary assay (AID 1650)
Details: Mammalian host cell viability, cytotoxicity counter-screen; series mostly up to 10 µM
For O=C(Nc1ccc2nc3n(c(=O)c2c1)CCCC3)c1cc([N+](=O)[O-])ccc1F, the outcome was “inactive”.
For Cn1c(CCN2CCCCC2)nc2cc(NC(=O)COc3ccc([N+](=O)[O-])cc3)ccc21, the outcome was “inactive”.
In the case of CCN(CC)CCNC(=O)c1ccc(NC(=O)/C=C/c2ccc3ccccc3n2)cc1, the outcome is reported as “inactive”.
For Cc1ccc(OCC(=O)c2cc(C)c(C)cc2C)c([N+](=O)[O-])n1, the outcome was “inactive”.
For CCN1CCN(c2cc(C)c3cc(NC(=S)N4CC(C)CC(C)C4)ccc3n2)CC1 (stereo not given), the outcome was “inactive”.
With COc1ccc(C2c3ccc4ccccc4c3Oc3ncn(CCO)c(=N)c32)cc1 (stereo not given) the outcome was “inactive”.
With CCN(CC)CCn1c(=N)n(CC(=O)c2ccc(Br)s2)c2ccccc21 the outcome was “inactive”.
With COc1ccc2cc(Br)ccc2c1CC(=O)NC1CC(C)(C)NC(C)(C)C1 the outcome was “inactive”.
For CC(C)n1cc(CN2CCCC(C(=O)Nc3cccc(-c4cc5ccccc5[nH]4)c3)C2)cn1 (stereo not given), the outcome was “inactive”.
For CCCN1CCN(CCCNC(=O)c2cc3c(s2)-c2ccccc2OC3)CC1, the outcome was “inactive”.
In the case of CN(C)CCCN1c2ccc([N+](=O)[O-])cc2CCc2cc([N+](=O)[O-])ccc21, the outcome is reported as “inactive”.
For CCn1cc(C(=O)NCc2ccc3c(c2)OCO3)c(=O)c2cc(F)c(N3CCN(C(=O)c4ccco4)CC3)cc21, the outcome was “inactive”.
In the case of Cc1ccc(C)c(CN2C(=O)c3ccccc3S(=O)c3ccc(C(=O)NCCCN4CCCC4)cc32)c1 (stereo not given), the outcome is reported as “inactive”.
In the case of CCCN1CCN(CCCNC(=O)c2ccc3nc(N4CCC(C)CC4)sc3c2)CC1, the outcome is reported as “inactive”.
With COc1ccccc1CN1CCC(CNS(=O)(=O)c2cc(-c3onc(C)c3C)ccc2OC)CC1 the outcome was “inactive”.
With COc1ccc(S(=O)(=O)NC2CCCC2)c(Cl)c1Cl the outcome was “inactive”.
In the case of O=C(/C=C/c1ccc2c(c1)OCO2)Nc1ccc(Cl)cn1, the outcome is reported as “inactive”.
With Cc1cccc(N(CC(=O)NCc2ccco2)C(=O)CCC(=O)Nc2ccccn2)c1C the outcome was “inactive”.
For COc1cc(CNC(C)(C)C)cc(Br)c1OCc1cccs1, the outcome was “inactive”.
With O=c1[nH]c2ccc(Cl)cc2c(-c2ccccc2)c1N1CCN(CCO)CC1 the outcome was “inactive”.
In the case of O=C(Nc1cccc(-c2cccc(Cl)c2)c1)C1CCN(CC2CCOC2)CC1 (stereo not given), the outcome is reported as “inactive”.
In the case of O=C1c2ccccc2C2=Nc3ccccc3SC(c3ccc(Cl)cc3)C12 (stereo not given), the outcome is reported as “inactive”.
In the case of CN(C)CCCNc1ncnc2c1c(-c1ccccc1)cn2-c1ccccc1, the outcome is reported as “inactive”.
In the case of C=CCn1cc(C(=O)NCCCOCC)c(=O)c2cc(S(=O)(=O)N(CC)CC)ccc21, the outcome is reported as “inactive”.
For CC1CCCC(C)N1CCCNC(=O)c1cc2c(s1)-c1ccccc1OC2 (stereo not given), the outcome was “inactive”.
With CCc1ccc(C(=O)Cn2ncc(Cl)c(Cl)c2=O)cc1 the outcome was “inactive”.
In the case of Cc1cc(OCc2cc(C(=O)NCCN3CCCCC3CO)no2)cc(C)c1Cl (stereo not given), the outcome is reported as “inactive”.
With Cc1ccc(-n2c(SCC(=O)Nc3ccc(N4CCOCC4)cc3)nc3ccccc3c2=O)cc1 the outcome was “inactive”.
For CN1CCCC(n2nc(Cc3ccc(Cl)cc3)c3ccccc3c2=O)CC1 (stereo not given), the outcome was “inactive”.
With O=C(CN1CCCC1)Nc1ccc(-c2nc3cc(NC(=O)CN4CCCC4)ccc3o2)cc1 the outcome was “inactive”.
With C/C(N)=C(/C#N)C(=O)COC(=O)c1cc(-c2cccc(Br)c2)nc2ccccc12 the outcome was “inactive”.
In the case of CCc1ccc2nc(N(CCCN(C)C)C(=O)c3ccc4c(c3)OCCO4)sc2c1, the outcome is reported as “inactive”.
In the case of COc1ccc(-c2ccc(C#N)c(SCC(=O)Nc3sc4c(c3C#N)CCC4)n2)cc1OC, the outcome is reported as “inactive”.
With CCN1CCN(c2ccc(S(=O)(=O)N3CCCCC3)cc2NC(=O)Cc2c(Cl)cccc2Cl)CC1 the outcome was “inactive”.
In the case of COc1cccc(/C=N/NC(=O)c2cc(-c3cccn3C)n[nH]2)c1O, the outcome is reported as “inactive”.
For COc1ccc(Nc2nc3ccccc3nc2C)cc1, the outcome was “inactive”.
For CC1=CC(C)(C)N2C(=O)C3(NCCc4c3[nH]c3ccccc43)c3cc(C)cc1c32 (stereo not given), the outcome was “inactive”.
For CCc1cc(-c2[nH]ncc2-c2ccc(OC)cc2)c(O)cc1O, the outcome was “inactive”.
With O=C(Nc1ccc(F)cc1F)c1cc2ccccc2oc1=O the outcome was “inactive”.
With COc1ccc(OCC(O)Cn2c(=N)n(Cc3ccccc3)c3ccccc32)cc1 (stereo not given) the outcome was “inactive”.
